{"source": "PubChem BioAssay (NCATS)", "key": {"[1]": {"experiment": "qHTS to identify inhibitors of the type 1 interferon - major histocompatibility complex class I in skeletal muscle: primary screen against the NCATS LOPAC collection (AID 1347405);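 further: lytic HiBiT luminescence reporting HLA-B protein level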; further: potency means the concentration at half of the fitted maximal effect", "method_in_brief": "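Immortalized human C25cl48 myoblasts with HiBiT knocked into endogenous HLA-B*08:01 were stimulated with 4.0 ng/ml IFN-beta and given compounds in a 7-point, 1:4.3 titration from 46 uM final; after 24 hrs, lytic HiBiT luminescence was read.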"}, "[2]": {"experiment": "qHTS for inhibitors of adenylyl cyclases using a fission yeast platform: a pilot screen against the NCATS LOPAC library (AID 1347410)", "method_in_brief": "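S. pombe CHP2027 (AC9-GNAS-PDE4D2) carrying PKA-repressed fbp1-GFP, incubated 18 h at 30C in EMM with LOPAC compounds at up to 57 uM. GFP gain-of-signal read by laser scanning cytometry; DMSO negative control.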"}, "[3]": {"experiment": "qHTS to identify inhibitors of the type 1 interferon - major histocompatibility complex class I in skeletal muscle: primary screen against the NCATS Mechanism Interrogation Plate v5.0 (MIPE) Libary (AID 1347411); further: nearly all actives have a fitted effect of over 65% in size; further: potency means the concentration at half of the fitted maximal effect", "method_in_brief": "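Immortalized human C25cl48 myoblasts with HiBit knocked into endogenous HLA-B*08:01 were stimulated with 4.0 ng/ml IFN-beta and exposed to compounds (11-point 1:3 titration, top 46 uM final) for 24 hrs at 37 C; HiBiT lytic luminescence measured.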"}, "[4]": {"experiment": "Validation qHTS assay for inhibitors of Activation Induced Cytidine Deaminase (AID): UDG Counterscreen signal (AID 1347427)", "method_in_brief": "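Counterscreen read of UDG activity (2 U/mL, 4/3x) in the FRET deamination format with AID (1 uM, 4/3x), DJC20/DJC23 substrates (250 nM, 4x), 4 h at room temperature. NaOH stop, fluorescence at 560 ex/665 em.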"}, "[5]": {"molecular_target": "Single-stranded DNA cytosine deaminase (Homo sapiens) (UniProt Q9GZX7)", "sequence (Q9GZX7 whole entry, looked up)": "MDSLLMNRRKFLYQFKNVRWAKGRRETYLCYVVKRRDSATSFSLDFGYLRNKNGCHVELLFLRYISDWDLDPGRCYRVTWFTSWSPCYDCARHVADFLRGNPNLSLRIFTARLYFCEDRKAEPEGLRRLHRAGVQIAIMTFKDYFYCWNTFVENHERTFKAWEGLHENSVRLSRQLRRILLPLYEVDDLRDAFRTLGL", "experiment": "Validation qHTS assay for inhibitors of Activation Induced Cytidine Deaminase (AID): AID signal (AID 1347429)", "method_in_brief": "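AID and UDG were combined and compounds added at final up to 114 uM, then DJC20/DJC23 FRET substrate was added for 4 hr at room temperature. NaOH was then added for 30 min before fluorescence was read at 540/590 nm.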"}, "[6]": {"experiment": "qHTS to identify inhibitors of the type 1 interferon - major histocompatibility complex class I in skeletal muscle: primary screen against the NCATS Pharmaceutical Collection (AID 1347407)", "method_in_brief": "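Immortalized human myoblasts (C25cl48) with HiBiT knocked into endogenous HLA-B*08:01 were stimulated with 4.0 ng/ml IFN-beta and treated with compounds ([…] top 46 uM) for 24 hrs at 37 C. HiBiT lytic luminescence read.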"}, "[7]": {"molecular_target": "Protein phosphatase 1D (Homo sapiens) (UniProt O15297)", "sequence (O15297 whole entry, looked up)": "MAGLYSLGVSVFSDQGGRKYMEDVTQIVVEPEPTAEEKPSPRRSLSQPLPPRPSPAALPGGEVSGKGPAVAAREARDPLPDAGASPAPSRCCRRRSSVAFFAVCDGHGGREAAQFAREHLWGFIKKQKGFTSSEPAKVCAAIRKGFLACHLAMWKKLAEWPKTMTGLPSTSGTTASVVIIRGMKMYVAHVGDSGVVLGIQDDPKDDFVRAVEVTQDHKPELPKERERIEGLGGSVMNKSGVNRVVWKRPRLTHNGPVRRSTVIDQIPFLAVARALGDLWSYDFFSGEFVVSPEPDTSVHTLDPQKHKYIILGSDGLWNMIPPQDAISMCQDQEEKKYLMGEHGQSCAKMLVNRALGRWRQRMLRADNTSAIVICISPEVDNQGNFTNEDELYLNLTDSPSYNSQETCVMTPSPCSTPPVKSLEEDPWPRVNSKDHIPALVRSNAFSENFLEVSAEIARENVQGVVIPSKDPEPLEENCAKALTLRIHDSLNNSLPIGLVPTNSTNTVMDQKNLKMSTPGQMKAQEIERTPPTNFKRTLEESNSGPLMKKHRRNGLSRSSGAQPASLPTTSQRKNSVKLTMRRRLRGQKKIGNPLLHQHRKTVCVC", "experiment": "RapidFire Mass Spectrometry qHTS Assay for Modulators of WT P53-Induced Phosphatase 1 (WIP1) (AID 1347424);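 further: amount of dephosphorylated VEPPL-S-QETFS peptide product formed by WIP1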; further: potency means the concentration at half of the fitted maximal effect", "method_in_brief": "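WIP1 (10 nM final) was preincubated 1 h at room temperature with compounds in Tris-HCl pH 7.5, 30 mM MgCl2, TCEP, EGTA, BSA; 2 uM VEPPL-pS-QETFS phosphopeptide was added for 5 min, quenched with formic acid, and dephosphorylated product quantified by RapidFire MS.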"}, "[8]": {"molecular_target": "Protein phosphatase 1D (Homo sapiens) (UniProt O15297)", "experiment": "Rhodamine-PBP qHTS Assay for Modulators of WT P53-Induced Phosphatase 1 (WIP1) (AID 1347425)", "method_in_brief": "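5 nM WIP1 + 10 uM Rh-PBP, 50 mM Tris pH 7.5, 30 mM MgCl2, 1 mM TCEP, 0.1 mM EGTA, BSA; cpds pinned, 1 hr RT; + 10 uM phosphopeptide; fluorescence 1-min reads x 11 min; delta = f1 - f0.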"}}, "note": "Unmarked numbers belong to inactive results. Results filed as inconclusive are left out. Where a call stands in place of a potency, no number is given. Active and inactive are the calls of the source. The call rests on the fitted dose curve; in most records, active means well fitted curve in the direction sought with a large enough effect; inconclusive means small, poorly fitted or top-dose-only effect, or another doubt; inactive means no such curve, though single readings can be large; an effect the other way counts as inactive or inconclusive.", "data": [{"smiles": "CCCN1CCO[C@@H]2c3cc(O)ccc3OC[C@H]21", "values": [{"measurement": "Potency", "setting": "[1]", "value": "inactive"}, {"measurement": "outcome", "setting": "[2]", "value": "inactive"}, {"measurement": "Potency", "setting": "[3]", "value": "inactive"}, {"measurement": "outcome", "setting": "[4]", "value": "inactive"}, {"measurement": "outcome", "setting": "[5]", "value": "inactive"}]}, {"smiles": "S=C(NC1CCCCC1)N1CCC(c2cnc[nH]2)CC1", "values": [{"measurement": "Potency", "setting": "[1]", "value": "inactive"}, {"measurement": "outcome", "setting": "[2]", "value": "inactive"}, {"measurement": "outcome", "setting": "[4]", "value": "inactive"}, {"measurement": "outcome", "setting": "[5]", "value": "inactive"}]}, {"smiles": "CC[C@@]1(O)C(=O)OCc2c1cc1n(c2=O)Cc2cc3ccccc3nc2-1", "values": [{"measurement": "Potency", "setting": "[1]", "value": "708 nM (active)"}, {"measurement": "outcome", "setting": "[2]", "value": "inactive"}, {"measurement": "Potency", "setting": "[3]", "value": "2080 nM (active)"}, {"measurement": "outcome", "setting": "[4]", "value": "inactive"}, {"measurement": "outcome", "setting": "[5]", "value": "inactive"}]}, {"smiles": "CS(=N)(=O)CC[C@H](N)C(=O)O", "note": "(stereo not given in full)", "values": [{"measurement": "Potency", "setting": "[1]", "value": "inactive"}, {"measurement": "outcome", "setting": "[2]", "value": "inactive"}, {"measurement": "outcome", "setting": "[4]", "value": "inactive"}, {"measurement": "outcome", "setting": "[5]", "value": "inactive"}]}, {"smiles": "CC1(C)CC/C(=C/c2ccc(Cl)cc2)C1(O)Cn1cncn1", "note": "(stereo not given)", "values": [{"measurement": "outcome", "setting": "[6]", "value": "inactive"}, {"measurement": "Potency", "setting": "[7]", "value": "inactive"}, {"measurement": "outcome", "setting": "[8]", "value": "inactive"}]}, {"smiles": "CC[N+]1(CCOC(=O)C(O)(c2ccccc2)c2ccccc2)CCCCC1", "values": [{"measurement": "outcome", "setting": "[6]", "value": "inactive"}, {"measurement": "Potency", "setting": "[7]", "value": "inactive"}, {"measurement": "outcome", "setting": "[8]", "value": "inactive"}]}, {"smiles": "NCc1cc(=O)[nH]o1", "values": [{"measurement": "Potency", "setting": "[1]", "value": "inactive"}, {"measurement": "outcome", "setting": "[2]", "value": "inactive"}, {"measurement": "outcome", "setting": "[4]", "value": "inactive"}, {"measurement": "outcome", "setting": "[5]", "value": "inactive"}]}, {"smiles": "CCC(=O)O[C@@H]1C=C2CCC3C(CCC4(C)C3CC[C@@H]4OC(=O)CC)C2CC1", "note": "(stereo not given in full)", "values": [{"measurement": "outcome", "setting": "[6]", "value": "inactive"}, {"measurement": "Potency", "setting": "[7]", "value": "inactive"}, {"measurement": "outcome", "setting": "[8]", "value": "inactive"}]}, {"smiles": "O=C1C(I)=CC(=C(c2cc(I)c(O)c(I)c2)c2ccccc2C(=O)O)C=C1I", "values": [{"measurement": "outcome", "setting": "[6]", "value": "inactive"}]}, {"smiles": "Nc1ccc(Sc2ccc(N)cc2)cc1", "values": [{"measurement": "outcome", "setting": "[6]", "value": "inactive"}, {"measurement": "Potency", "setting": "[7]", "value": "inactive"}]}, {"smiles": "Nc1c(Cl)c(Cl)c(Cl)c(Cl)c1Cl", "values": [{"measurement": "outcome", "setting": "[6]", "value": "inactive"}, {"measurement": "Potency", "setting": "[7]", "value": "inactive"}, {"measurement": "outcome", "setting": "[8]", "value": "inactive"}]}, {"smiles": "CC(C)Oc1cccnc1N(C)C1CCN(Cc2ccccc2)CC1", "values": [{"measurement": "Potency", "setting": "[1]", "value": "inactive"}, {"measurement": "outcome", "setting": "[2]", "value": "inactive"}, {"measurement": "outcome", "setting": "[4]", "value": "inactive"}, {"measurement": "outcome", "setting": "[5]", "value": "inactive"}]}, {"smiles": "CC(C)(C)C(O)C(Oc1ccc(Cl)cc1)n1cncn1", "note": "(stereo not given)", "values": [{"measurement": "outcome", "setting": "[6]", "value": "inactive"}, {"measurement": "Potency", "setting": "[7]", "value": "inactive"}, {"measurement": "outcome", "setting": "[8]", "value": "inactive"}]}, {"smiles": "O=[N+]([O-])c1c2ccccc2cc2ccccc12", "values": [{"measurement": "outcome", "setting": "[6]", "value": "inactive"}, {"measurement": "Potency", "setting": "[7]", "value": "inactive"}]}, {"smiles": "CS(=O)(=O)c1ccc(C(=O)C2C(=O)CCCC2=O)c([N+](=O)[O-])c1", "values": [{"measurement": "outcome", "setting": "[6]", "value": "inactive"}]}, {"smiles": "O=S(=O)(O)C(F)(F)C(F)(F)C(F)(F)C(F)(F)C(F)(F)C(F)(F)C(F)(F)C(F)(F)F", "values": [{"measurement": "outcome", "setting": "[6]", "value": "inactive"}, {"measurement": "Potency", "setting": "[7]", "value": "1580 nM (active)"}]}, {"smiles": "Nc1ccc([N+](=O)[O-])cc1", "values": [{"measurement": "outcome", "setting": "[6]", "value": "inactive"}, {"measurement": "Potency", "setting": "[7]", "value": "inactive"}, {"measurement": "outcome", "setting": "[8]", "value": "inactive"}]}, {"smiles": "CCCCCCCCc1ccc(O)cc1", "values": [{"measurement": "outcome", "setting": "[6]", "value": "inactive"}, {"measurement": "Potency", "setting": "[7]", "value": "inactive"}]}, {"smiles": "COc1ccc(C(c2ccc(OC)cc2)C(Cl)(Cl)Cl)cc1", "values": [{"measurement": "outcome", "setting": "[6]", "value": "inactive"}, {"measurement": "Potency", "setting": "[7]", "value": "inactive"}, {"measurement": "outcome", "setting": "[8]", "value": "inactive"}]}, {"smiles": "NC(CP(=O)(O)O)C(=O)O", "note": "(stereo not given)", "values": [{"measurement": "Potency", "setting": "[1]", "value": "inactive"}, {"measurement": "outcome", "setting": "[2]", "value": "inactive"}, {"measurement": "outcome", "setting": "[4]", "value": "inactive"}, {"measurement": "outcome", "setting": "[5]", "value": "inactive"}]}, {"smiles": "COc1nn(CSP(=S)(OC)OC)c(=O)s1", "values": [{"measurement": "outcome", "setting": "[6]", "value": "inactive"}, {"measurement": "Potency", "setting": "[7]", "value": "inactive"}]}, {"smiles": "C[C@@H](N)Cc1cnc[nH]1", "values": [{"measurement": "Potency", "setting": "[1]", "value": "inactive"}, {"measurement": "outcome", "setting": "[2]", "value": "inactive"}, {"measurement": "outcome", "setting": "[4]", "value": "inactive"}, {"measurement": "outcome", "setting": "[5]", "value": "inactive"}]}, {"smiles": "COC(C)(C)CCCC(C)C/C=C/C(C)=C/C(=O)OC(C)C", "note": "(stereo not given)", "values": [{"measurement": "outcome", "setting": "[6]", "value": "inactive"}, {"measurement": "Potency", "setting": "[7]", "value": "inactive"}, {"measurement": "outcome", "setting": "[8]", "value": "inactive"}]}]}
